# For some assays here: Potency and affinity values are given separately. The source made the active and inactive calls.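 Rule for the calls, unless noted: active = primary screen inhibitor hit that blocks the TRPC4 channel at some tested dose, yielding a dose curve; inactive = the rest.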
# Legend:
# [1] = test system: TRPC4 beta (transient receptor potential cation channel C4), mouse; experiment: TRPC4 cation channel opening, retest – cell-based, Fluo4 calcium, HEK293 TRPC4beta/mu-opioid, duplicates, 10 µM, confirmation (AID 2426;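 active = fluorescence ratio normalized to control raised more than 50% in primary screen plus both repeat runs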); conditions: Fluo4 calcium fluorescence, at 10 µM; stronger effect = higher value
# [2] = test system: transient receptor potential cation channel C4 beta (TRPC4), mouse; experiment: TRPC4 cation channel opening, second retest – cell-based, second round, Fluo4, HEK293 TRPC4beta/mu-opioid, 1 µM, confirmation (AID 2461;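 active = primary screen active and over 50% activation in each of two duplicate runs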); conditions: Fluo4 calcium fluorescence, at 1 µM; stronger effect = higher value
# [3] = test system: TRPC4 (transient receptor potential cation channel C4 beta), mouse; experiment: potentiation of DAMGO EC20 TRPC4 response – cell-based, second round, Fluo-4, HEK293 TRPC4beta/mu-opioid, 1 µM, confirmation (AID 2554;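 active = primary screen hit whose fluorescence ratio, in both repeats, exceeds the weak agonist control mean by 3 SD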); conditions: DAMGO EC20, Fluo-4 calcium flux, at 1 µM; stronger effect = higher value
# [4] = test system: TRPC4 beta (transient receptor potential cation channel C4), mouse; experiment: potentiation of DAMGO EC20 TRPC4 response – cell-based, Fluo-4, HEK293 TRPC4beta/mu-opioid, confirmation (AID 2555;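 active = primary screen hit whose calcium fluorescence ratio, in both repeats, exceeds the weak agonist control mean by 3 SD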); conditions: DAMGO EC20, Fluo-4 calcium flux, at 10 µM; stronger effect = higher value
# [5] = target: Short transient receptor potential channel 4 (Mus musculus) (UniProt Q9QUQ5); experiment: blockers of DAMGO-evoked TRPC4 calcium flux – cell-based, Fluo4, HEK293 TRPC4beta/mu-opioid, confirmation (AID 2636;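 active = calcium signal cut by more than 3 SD below the full-agonist control yet still positive, in both repeats and the earlier primary screen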); conditions: at 10 µM; stronger effect = higher value
# Sequence of Short transient receptor potential channel 4 (Mus musculus) (Q9QUQ5 whole entry, looked up): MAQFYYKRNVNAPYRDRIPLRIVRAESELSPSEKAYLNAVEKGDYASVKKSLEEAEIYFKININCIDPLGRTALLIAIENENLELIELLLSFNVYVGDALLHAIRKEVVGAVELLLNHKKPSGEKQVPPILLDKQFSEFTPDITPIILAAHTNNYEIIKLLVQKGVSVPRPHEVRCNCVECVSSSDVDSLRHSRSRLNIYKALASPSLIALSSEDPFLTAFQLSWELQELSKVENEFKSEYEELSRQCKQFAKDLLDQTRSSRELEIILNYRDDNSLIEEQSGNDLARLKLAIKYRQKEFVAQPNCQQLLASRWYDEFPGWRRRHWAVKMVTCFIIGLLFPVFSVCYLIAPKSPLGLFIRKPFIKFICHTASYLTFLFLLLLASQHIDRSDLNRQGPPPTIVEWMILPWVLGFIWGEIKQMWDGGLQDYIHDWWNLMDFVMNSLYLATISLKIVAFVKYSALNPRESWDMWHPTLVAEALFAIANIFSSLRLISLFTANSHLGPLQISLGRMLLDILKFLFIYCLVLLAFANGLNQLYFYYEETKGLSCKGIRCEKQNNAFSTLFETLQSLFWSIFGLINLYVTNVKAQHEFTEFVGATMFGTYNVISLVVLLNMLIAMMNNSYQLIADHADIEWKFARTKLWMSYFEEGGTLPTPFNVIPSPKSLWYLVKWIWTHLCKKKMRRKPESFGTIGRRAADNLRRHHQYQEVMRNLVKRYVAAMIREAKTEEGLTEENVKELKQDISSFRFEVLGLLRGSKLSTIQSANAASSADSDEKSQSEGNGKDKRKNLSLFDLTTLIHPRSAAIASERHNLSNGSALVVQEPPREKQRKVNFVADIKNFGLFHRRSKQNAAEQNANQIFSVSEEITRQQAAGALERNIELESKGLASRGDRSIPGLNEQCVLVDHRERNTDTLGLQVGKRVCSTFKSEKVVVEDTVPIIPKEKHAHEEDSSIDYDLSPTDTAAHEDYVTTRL
# [6] = target: Short transient receptor potential channel 4 (Mus musculus) (UniProt Q9QUQ5); experiment: blockers of DAMGO-evoked TRPC4 calcium flux – cell-based, second round, Fluo4, HEK293 TRPC4beta/mu-opioid, 1 µM, confirmation (AID 2637;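 active = calcium signal ratio cut to more than 3 SD under the fully stimulated control mean yet still positive, in both repeats and the primary screen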); conditions: at 1 µM; stronger effect = higher value
# [7] = target: Short transient receptor potential channel 4 (Mus musculus) (UniProt Q9QUQ5); experiment: calcium entry via TRPC4 opening agents – cell-based, HEK293 TRPC4/mu-opioid, Fluo-4 calcium, dose response (AID 434937;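 active = primary screen activator hit with a dose response curve and TRPC4 channel activation at any tested dose; inactive = no activation, no dose response, or not a primary hit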)
# [8] = target: Short transient receptor potential channel 4 (Mus musculus) (UniProt Q9QUQ5); experiment: potentiation of DAMGO-evoked TRPC4 calcium signal – cell-based, HEK293 TRPC4/mu-opioid, Fluo-4 calcium, EC20 DAMGO, dose response (AID 434941;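 active = earlier screen potentiator hit that boosts the TRPC4 ion channel at some dose, with a dose response; inactive = no potentiation, no dose response, or not a prior hit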;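 note: calcium entry triggered by an EC20 dose of DAMGO at the co-expressed mu-opioid receptor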)
# [9] = target: Short transient receptor potential channel 4 (Mus musculus) (UniProt Q9QUQ5); experiment: block of DAMGO-driven TRPC4 calcium entry – cell-based, HEK293 TRPC4/mu-opioid, Fluo-4 calcium, dose response (AID 434942)
# [10] = target: Short transient receptor potential channel 6 (Mus musculus) (UniProt Q61143); experiment: TRPC6 blockade by TRPC4 inhibitor hits – cell-based, HEK293, membrane potential dye, duplicate, selectivity assay for TRPC4 inhibitor project, confirmation (AID 434948;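 active = active in primary screen and both duplicates, each dropping signal beyond three positive-control SD with fluorescence still positive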); conditions: HEK293 TRPC6, membrane potential dye fluorescence, at 10 µM, stimulated with maximal-effect acetylcholine; stronger effect = higher value
# Sequence of Short transient receptor potential channel 6 (Mus musculus) (Q61143 whole entry, looked up): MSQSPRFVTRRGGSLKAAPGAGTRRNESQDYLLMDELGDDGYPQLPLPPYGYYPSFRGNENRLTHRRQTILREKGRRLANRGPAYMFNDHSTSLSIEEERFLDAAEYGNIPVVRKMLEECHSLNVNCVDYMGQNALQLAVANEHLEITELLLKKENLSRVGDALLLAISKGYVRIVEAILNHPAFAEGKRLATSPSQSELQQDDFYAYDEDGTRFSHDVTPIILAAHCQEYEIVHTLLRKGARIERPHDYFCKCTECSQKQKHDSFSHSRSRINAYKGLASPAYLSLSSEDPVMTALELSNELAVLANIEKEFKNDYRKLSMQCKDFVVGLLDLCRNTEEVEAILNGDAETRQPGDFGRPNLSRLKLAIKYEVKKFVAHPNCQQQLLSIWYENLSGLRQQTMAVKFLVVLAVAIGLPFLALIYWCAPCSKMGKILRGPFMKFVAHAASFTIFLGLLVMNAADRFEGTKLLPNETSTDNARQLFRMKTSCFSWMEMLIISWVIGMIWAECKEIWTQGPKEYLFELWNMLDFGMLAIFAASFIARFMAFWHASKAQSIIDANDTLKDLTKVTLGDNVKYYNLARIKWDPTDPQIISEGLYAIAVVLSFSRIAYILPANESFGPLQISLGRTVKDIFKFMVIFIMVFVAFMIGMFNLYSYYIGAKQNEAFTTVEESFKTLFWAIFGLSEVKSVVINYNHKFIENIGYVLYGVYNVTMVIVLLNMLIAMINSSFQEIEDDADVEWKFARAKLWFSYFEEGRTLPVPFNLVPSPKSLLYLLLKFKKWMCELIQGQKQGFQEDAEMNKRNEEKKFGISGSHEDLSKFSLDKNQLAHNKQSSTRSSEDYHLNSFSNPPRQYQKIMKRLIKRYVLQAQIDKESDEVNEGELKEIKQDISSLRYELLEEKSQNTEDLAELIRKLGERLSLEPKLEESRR
# [11] = target: Short transient receptor potential channel 6 (Mus musculus) (UniProt Q61143); experiment: TRPC6 opening by TRPC4 activator hits – cell-based, HEK293, membrane potential dye, duplicate, selectivity assay for TRPC4 activator project, confirmation (AID 434950;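 active = membrane potential signal rise above negative control mean plus 3 SD in both duplicates, also active in the earlier TRPC4 screen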); conditions: HEK293 TRPC6, membrane potential fluorescence, at 10 µM; activation: stronger effect = higher value; outcome: activation
# [12] = target: Short transient receptor potential channel 6 (Mus musculus) (UniProt Q61143); experiment: positive modulators of mouse TRPC6 channel – HEK293 cells, membrane potential dye, duplicate, selectivity assay for TRPC4 potentiator project, confirmation (AID 434952;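 active = compound raising the membrane signal above positive-control mean plus 3 SD in both repeats, and a primary screen hit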); conditions: HEK293 TRPC6, membrane potential dye fluorescence, at 10 µM, maximal acetylcholine added after compound; stronger effect = higher value
# [13] = target: Short transient receptor potential channel 4 (Mus musculus) (UniProt Q9QUQ5); experiment: calcium flux activators in TRPC4/5HT1a cells, counter-screen for TRPC4 activator project, cell-based, second counter screen, HEK293 TRPC4/5HT1a, Fluo-4 (AID 434977;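 active = calcium signal rise above buffer-control mean plus 5 SD in both duplicates, and also a hit in the primary screen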); conditions: Fluo-4 calcium flux, at 10 µM; stronger effect = higher value
# [14] = serotonin-gated TRPC4 signal block – cell-based, second counter screen, HEK293 TRPC4/5HT1a, Fluo-4, counter-screen for TRPC4 inhibitor project, confirmation (AID 434978;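 active = primary screen active whose calcium signal fell more than 3 SD beyond the full-serotonin control mean in both duplicate plates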;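 note: serotonin given first at submaximal then at maximal dose after compound preincubation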); conditions: Fluo-4 calcium flux, at 10 µM, serotonin added to trigger calcium flux; stronger effect = higher value
# [15] = test system: TRPC4 (mouse), co-expressed with 5HT1a in HEK293; experiment: enhancement of serotonin-evoked TRPC4 response – cell-based, second counter screen, HEK293 TRPC4/5HT1a, Fluo-4, counter-screen for TRPC4 potentiator project, confirmation (AID 434979;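 active = signal rise over 3 SD above mean of control wells given weak agonist, in both repeats and first screen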); conditions: Fluo-4 calcium flux, at 10 µM, serotonin added at its EC20 dose; stronger effect = higher value
# [16] = nonspecific calcium rise without TRPC4 – cell-based, HEK293 mu-opioid receptor line, counter-screen for TRPC4 activator project, confirmation (AID 449723;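 active = hit in primary screen, with calcium signal over 5 SD above buffer well mean in both duplicates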;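 note: counter screen cells carry the mu-opioid receptor alone and lack TRPC4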); conditions: HEK293 mu-opioid cells, Fluo-4 calcium fluorescence, at 10 µM; stronger effect = higher value
# [17] = nonspecific potentiation of DAMGO calcium response – cell-based, HEK293 mu-opioid receptor line, counter-screen for TRPC4 allosteric potentiator project, confirmation (AID 449724;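 active = calcium signal rise more than 3 SD above the low-dose agonist control mean, in both duplicate plates and the primary screen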); conditions: HEK293 mu-opioid receptor cells, Fluo-4 calcium flux, at 10 µM, compound added before EC20 DAMGO stimulus; stronger effect = higher value
compound,measurement,setting,value
CCN1CCN(c2ccc(S(=O)(=O)N3CCCCC3)cc2NC(=O)c2cccc(OC(F)F)c2)CC1,outcome,[1],inactive
same,outcome,[2],inactive
same,potentiation,[3],7% (active)
same,potentiation,[4],18% (active)
same,outcome,[5],inactive
same,outcome,[6],inactive
same,outcome,[7],inactive
same,outcome,[8],inactive
same,outcome,[9],inactive
same,outcome,[10],inactive
same,outcome,[11],inactive
same,outcome,[12],inactive
same,outcome,[13],inactive
same,outcome,[14],inactive
same,potentiation,[15],15.6% (active)
same,outcome,[16],inactive
same,outcome,[17],inactive
O=C(NCCCN1CCCC1=O)c1ccc(CNS(=O)(=O)c2ccc(F)cc2)cc1,outcome,[1],inactive
same,outcome,[2],inactive
same,outcome,[3],inactive
same,outcome,[4],inactive
same,outcome,[5],inactive
same,outcome,[6],inactive
same,outcome,[7],inactive
same,outcome,[8],inactive
same,outcome,[9],inactive
same,outcome,[10],inactive
same,outcome,[11],inactive
same,outcome,[12],inactive
same,outcome,[13],inactive
same,outcome,[14],inactive
same,potentiation,[15],14.7% (active)
same,outcome,[16],inactive
same,outcome,[17],inactive
CN(C)CCCn1c(=O)n(CCc2ccccc2)c(=O)c2c3c(sc21)CCCCC3,outcome,[1],inactive
same,outcome,[2],inactive
same,outcome,[3],inactive
same,outcome,[4],inactive
same,outcome,[5],inactive
same,outcome,[6],inactive
same,outcome,[7],inactive
same,outcome,[8],inactive
same,outcome,[9],inactive
same,outcome,[10],inactive
same,outcome,[11],inactive
same,outcome,[12],inactive
same,outcome,[13],inactive
same,outcome,[14],inactive
same,outcome,[15],inactive
same,outcome,[16],inactive
same,outcome,[17],inactive
CCOC(=O)c1c(C(F)(F)C(F)(F)C(F)(F)C(F)(F)F)n[nH]c1C,outcome,[1],inactive
same,outcome,[2],inactive
same,outcome,[3],inactive
same,outcome,[4],inactive
same,outcome,[5],inactive
same,outcome,[6],inactive
same,outcome,[7],inactive
same,outcome,[8],inactive
same,outcome,[9],inactive
same,outcome,[10],inactive
same,outcome,[11],inactive
same,outcome,[12],inactive
same,outcome,[13],inactive
same,outcome,[14],inactive
same,outcome,[15],inactive
same,outcome,[16],inactive
same,outcome,[17],inactive
COc1cc(Cl)c(S(=O)(=O)N2CCN(Cc3ccc4c(c3)OCO4)CC2)cc1Cl,outcome,[1],inactive
same,outcome,[2],inactive
same,outcome,[3],inactive
same,potentiation,[4],10% (active)
same,outcome,[5],inactive
same,outcome,[6],inactive
same,outcome,[7],inactive
same,outcome,[8],inactive
same,outcome,[9],inactive
same,outcome,[10],inactive
same,outcome,[11],inactive
same,outcome,[12],inactive
same,outcome,[13],inactive
same,outcome,[14],inactive
same,potentiation,[15],16.8% (active)
same,outcome,[16],inactive
same,outcome,[17],inactive
CCOC(=O)c1c(NC(NC(C)=O)C(Cl)(Cl)Cl)sc2c1CCCC2 (centres undefined),outcome,[1],inactive
same,outcome,[2],inactive
same,outcome,[3],inactive
same,outcome,[4],inactive
same,outcome,[5],inactive
same,outcome,[6],inactive
same,outcome,[7],inactive
same,outcome,[8],inactive
same,outcome,[9],inactive
same,outcome,[10],inactive
same,outcome,[11],inactive
same,outcome,[12],inactive
same,outcome,[13],inactive
same,outcome,[14],inactive
same,potentiation,[15],7.17% (active)
same,outcome,[16],inactive
same,outcome,[17],inactive
COc1ccc(S(=O)(=O)N2CCCCCC2)cc1C(=O)N(C)Cc1ccc(Cl)cc1Cl,outcome,[1],inactive
same,outcome,[2],inactive
same,outcome,[3],inactive
same,potentiation,[4],46% (active)
same,outcome,[5],inactive
same,outcome,[6],inactive
same,outcome,[7],inactive
same,outcome,[8],inactive
same,outcome,[9],inactive
same,outcome,[10],inactive
same,outcome,[11],inactive
same,outcome,[12],inactive
same,outcome,[13],inactive
same,outcome,[14],inactive
same,potentiation,[15],14.4% (active)
same,outcome,[16],inactive
same,activation,[17],2180% (active)
